# This is a sample that favours compounds with a hit; in the whole collection about 4.6% have one here.
# TRHR enhancer: TRH receptor (human) allosteric enhancement. P34981. enhancement, % at 2 µM. TRHR cells, fluo-8 calcium fluorescence, EC20 TRH enhancement. 360,000 compounds, 0.66% hits; in the data active = enhancement above about 30%; also: 0% is about no effect
# Target sequence (P34981 whole entry, looked up): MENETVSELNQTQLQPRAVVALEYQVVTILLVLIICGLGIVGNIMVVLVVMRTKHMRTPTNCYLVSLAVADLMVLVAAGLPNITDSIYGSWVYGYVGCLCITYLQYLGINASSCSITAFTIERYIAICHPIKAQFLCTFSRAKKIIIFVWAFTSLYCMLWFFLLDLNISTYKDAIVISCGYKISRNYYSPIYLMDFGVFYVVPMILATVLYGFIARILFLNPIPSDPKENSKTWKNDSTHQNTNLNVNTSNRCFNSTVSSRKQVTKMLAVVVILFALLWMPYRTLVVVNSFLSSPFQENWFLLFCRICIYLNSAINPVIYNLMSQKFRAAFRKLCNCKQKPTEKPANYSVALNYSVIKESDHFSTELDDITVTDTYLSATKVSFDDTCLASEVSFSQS
#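 TRHR-expressing cells loaded with fluo-8 calcium dye were read kinetically (ex 480/em 530) during compound addition, then stimulated with an EC20 of TRH (10 nM final). Enhancement of the Gq-mediated intracellular calcium response was scored.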
# D1 antagonist: human D1 dopamine receptor antagonism; P21728; HEK293 TREx D1 cells, calcium flux, dopamine EC80; stronger effect = lower value; activity change, negative = inhibition, % at 10 µM; 360,000 compounds, 3.2% hits; in the data active = activity change below about -30%; also: % is scaled to controls: 0 for no effect and ±100 for the full control effect
#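 Kinetic fluorescence of a calcium dye serves as the read-out. D1-expressing Hek293 Trex cells, induced overnight at 30 C, are exposed to compound for 180 s before an EC80 dopamine addition, then read 180 s further.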
# D1 potentiator: human D1 dopamine receptor positive modulation; P21728; HEK293 TREx D1 cells, calcium flux, dopamine EC20 potentiation; potentiation, % at 10 µM; 360,000 compounds, 0.036% hits; in the data active = potentiation above about 30%; also: 0% is about no effect
# D1 agonist: activates the human D1 dopamine receptor; P21728; HEK293 T-REx D1 cells, calcium flux, agonist mode; activation, % at 2 µM; 360,000 compounds, 1% hits; AID 504660; also: 0% is about no effect
#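 Inducible HEK293 T-REx D1 cells, force-coupled to calcium signalling, were plated at 4000 cells/well with tetracycline and held overnight at 30 C. After no-wash calcium dye loading, compound-evoked calcium rise over 180 s flagged agonists.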
# TRHR ag: activates the human TRH receptor; P34981; TRHR cells, calcium flux fluo-8, FDSS agonist mode; activation, % at 2 µM; 360,000 compounds, 0.18% hits; also: 0% is about no effect
#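 TRHR-expressing cells, plated overnight in medium with 10% serum, were loaded with fluo-8 calcium dye at room temperature. After a 10 s baseline, library compound was pin-added and calcium release was recorded kinetically (ex 480/em 530) as agonist response.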
# An asterisk follows results filed as active; · = no result shown. Rule as the data show it, unless noted: active = activation above about 30%; inactive = the rest.
SMILES,TRHR enhancer,D1 antagonist,D1 potentiator,D1 agonist,TRHR ag
O=C1/C(=C\c2cccc([N+](=O)[O-])c2O)SC(=S)N1Cc1ccccc1,-0.8,-26.5,0.0,6.0,0.4
Cc1ccc2nc(/C(C#N)=C/c3ccc(-c4cccc(Cl)c4)o3)[nH]c2c1,3.6,0.8,0.9,277.2*,58.7*
COC(C(=O)Nc1ccc(S(=O)(=O)Nc2c(C)cccc2C)cc1)c1ccccc1 (stereo unspecified),-4.8,8.4,-1.1,35.2*,1.8
CN(CC1CCCN(CCc2cccc(C(F)(F)F)c2)C1)C(=O)c1ccco1 (stereo unspecified),23.9,-39.8*,10.7,3.5,2.6
CN(C)CCCN(C(=O)c1ccc2c(c1)OCCO2)c1nc2ccc(Cl)cc2s1,20.8,-22.9,-2.8,33.4*,3.2
Cc1cc(F)ccc1S(=O)(=O)N1CCCOC1CNC(=O)C(=O)NCCc1ccccc1 (stereo unspecified),-6.4,-34.1*,-4.8,3.1,-0.1
CCCS(=O)(=O)c1nc(S(=O)(=O)c2ccc(C)cc2)c(NCCCN2CCOCC2)s1,-2.2,-31.6*,-4.8,-0.1,-0.8
CCOc1ccc2nc(N3CCCC(C(=O)Nc4ccc(OC)c(Cl)c4)C3)sc2c1 (stereo unspecified),-3.1,2.7,-4.8,-0.2,-0.2
CCOc1ccc(S(=O)(=O)n2nc(C)cc2C)c2ccccc12,35.1*,16.7,2.8,5.5,-1.5
CCCC(CCC)C(=O)Nc1cccc(-c2cn3c(n2)SCC3)c1,-3.7,-5.0,-3.3,0.3,-0.5
C=CCc1ccccc1OCC(O)CN1CCN(c2ccc(OC)cc2)CC1 (stereo unspecified),-1.1,-64.3*,-8.0,4.6,-0.8
O=C(NCCc1ccc(Cl)cc1)c1ccc(CS(=O)Cc2ccccc2Cl)o1 (stereo unspecified),-1.3,-14.6,0.2,6.5,-0.3
CN1CCN(c2ccc(Cl)cc2NC(=O)c2ccc([N+](=O)[O-])cc2)CC1,8.5,-85.0*,-15.3,5.9,0.1
CCC(C)Sc1oc(-c2ccco2)nc1S(=O)(=O)c1ccc(C)cc1 (stereo unspecified),1.4,-2.1,2.2,12.1,-0.4
Cc1ccc(CN2CCN(CC(=O)NCc3ccccc3Cl)C2=O)cc1,0.9,-0.6,-0.5,-1.9,-0.9
Cc1nnc2c3ccccc3nc(Nc3ccc(F)cc3Cl)n12,4.9,-0.9,2.0,2.1,0.9
Cc1ccc(NC(=O)CSc2nc(-c3ccco3)cc(C(F)(F)F)n2)cc1,-2.9,-35.4*,-7.1,11.9,1.0
CC(C)Oc1ccc(C(CCNCc2ccc(O)cc2)c2ccccc2)cc1 (stereo unspecified),3.2,6.6,-6.5,38.9*,1.9
NC(=O)c1c(N)sc2c1CCCC2,4.1,-6.5,0.7,1.9,0.5
CCNC(=S)Nc1ccc(Cl)cc1,-4.4,9.8,-6.2,4.8,-0.4
CCOc1ccc(CSC(=N)N)cc1,15.3,20.5,-2.8,25.3,-0.7
CCOCCCn1c(SCC(=O)Nc2ccccc2OC)nc2c(oc3ccccc32)c1=O,1.7,-11.1,-6.5,2.9,0.2
O=C(Nc1nnc(SCC(=O)N2CCOCC2)s1)C1CC(=O)N(c2ccc(F)cc2)C1 (stereo unspecified),1.4,-47.5*,-4.2,0.3,0.6
Cc1ccc(NC(=S)NCC2CCN(C(C)c3ccccc3)C2)cc1C (stereo unspecified),3.8,-63.3*,-5.6,10.2,-0.3
CC1CN(C(=O)COC(=O)COc2ccc(C#N)cc2)CC(C)O1 (stereo unspecified),-9.4,-47.0*,-3.1,-0.9,-0.2
SMILES,TRHR enhancer,D1 antagonist,D1 potentiator,D1 agonist,TRHR ag
COC(=O)[C@H](Cc1ccccc1)NC(=O)c1cc(COc2c(F)cccc2F)on1,3.4,-19.6,-0.6,31.0*,-0.5
COCCCNc1ncnc2c1cnn2-c1ccc(F)cc1,2.1,-8.1,-1.6,-1.3,0.0
CCCCN(CC)C(=O)c1ccc2c(c1)NC(=O)c1ccccc1S2,-11.7,-44.6*,0.2,3.1,-0.5
CC(C)c1nn2c(=O)cc(COC(=O)c3ccccc3NC(=O)C3CCCCC3)nc2s1,2.8,2.4,-0.3,-1.3,0.5
CC(=O)c1ccc(N2CCN(S(=O)(=O)c3ccc4c(c3)C(C)(C)C(=O)N4)CC2)cc1,18.1,-7.6,-1.1,4.0,0.5
Cc1nn(CC(=O)NCCc2ccc(Cl)cc2Cl)c(C)c1[N+](=O)[O-],9.5,-8.0,-6.5,33.9*,-1.4
Cn1cnc(S(=O)(=O)N2CCC(C(=O)N3CCN(c4ccc(Cl)cc4)CC3)CC2)c1,-0.4,7.9,0.9,-0.4,1.1

# Source: PubChem BioAssay
